# Inconclusive results are not listed. Where a call stands in place of a potency, no number is given. Activity calls are given as the source filed them. The call rests on the fitted dose curve; in most records, active means well fitted cell-killing curve with a large enough effect in the repeat runs; inconclusive means weak or mixed curves, or effect the other way; inactive means flat fitted curve, though single readings scatter.
# What was measured:
# [1] = cAMP Responsive Elements (CRE) small molecule antagonists, cell-based qHTS assay: qHTS cell viability counter screen (AID 2060913); details: CRE-bla HEK293T viability, CellTiter-Glo luminescence, 5 h; series mostly up to 92.4 µM; further: nearly all actives have a fitted effect of over 40% in size
# Outline: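 Cytotoxicity counter screen multiplexed with the CRE-bla antagonist read: HEK293T cells in DMEM with dialyzed FBS and 25 mM HEPES were treated 3 hrs under 0.25 uM final NKH477, then viability measured by CellTiter-Glo luminescence.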
# [2] = cAMP Responsive Elements (CRE) small molecule agonists, cell-based qHTS assay: qHTS cell viability counter screen (AID 2060914); details: CRE-bla HEK293T viability, CellTiter-Glo luminescence, 5 h; series mostly up to 92.4 µM; further: nearly all actives have a fitted effect of over 50% in size
# Outline: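 Cytotoxicity was measured as ATP luminescence (CellTiter-Glo, 30 min at room temperature) in the same wells as the CRE-bla FRET read-out. HEK293T CRE-bla cells had 3 h compound exposure at 37C/5% CO2.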
# Potency means the concentration at half of the fitted maximal effect.
SMILES,Potency [1],Potency [2]
CCOCn1c(-c2ccc(Cl)cc2)c(C#N)c(Br)c1C(F)(F)F,inactive,inactive
CC1(C)[C@H](C(=O)O[C@H](C#N)c2cccc(Oc3ccccc3)c2)[C@@H]1/C=C(\Cl)C(F)(F)F,inactive,inactive
O=C(O)CC[N+](=O)[O-],inactive,inactive
OC[P+](CO)(CO)CO,inactive,inactive
Cc1c(F)c(F)c(COC(=O)C2C(/C=C(\Cl)C(F)(F)F)C2(C)C)c(F)c1F (centres undefined),inactive,inactive
Nc1nc(=S)[nH][nH]1,inactive,inactive
CN1CSC(=S)N(C)C1,inactive,inactive
CCCCNC(=O)n1c(NC(=O)OC)nc2ccccc21,inactive,inactive
Oc1cc(Cl)cc(Cl)c1,inactive,inactive
CCOC(=O)CP(=O)(OCC)OCC,inactive,inactive
CS(=O)(=O)Cl,inactive,inactive
COP(N)(=O)SC (centres undefined),inactive,inactive
Cc1cnc2c(C(=O)O)c(Cl)ccc2c1,inactive,inactive
O=C1CCCO1,inactive,inactive
CC(C)N(C(=O)COc1nnc(C(F)(F)F)s1)c1ccc(F)cc1,inactive,inactive
CCC[CH2][Sn]([Cl])([Cl])[Cl],inactive,inactive
Cc1cc(-c2ccc(N)c(C)c2)ccc1N,inactive,inactive
C[C@H](N)C(=O)c1ccccc1,inactive,inactive
O=[N+]([O-])c1ccccc1,inactive,inactive

SMILES,Potency [1],Potency [2]
CN(C)N,inactive,inactive
CNC(=O)Oc1cccc2ccccc12,inactive,inactive
COP(=O)(OC)O/C(C)=C/C(=O)N(C)C,inactive,inactive
CCOP(=O)(OCC)OP(=O)(OCC)OCC,inactive,inactive
O=C(CCCN1CCC2(CC1)C(=O)NCN2c1ccccc1)c1ccc(F)cc1,inactive,inactive
c1coc(-c2nc3ccccc3[nH]2)c1,inactive,inactive
CCCOc1nn(C(=O)NS(=O)(=O)c2ccccc2C(=O)OC)c(=O)n1C,inactive,inactive
CC1CCC(C(C)C)C(OC(=O)c2ccccc2N)C1 (centres undefined),47.9 µM (active),53.7 µM (active)
Clc1cccc(SC2CCNCC2)n1,inactive,inactive
CCCCCCCCCCCCN(C)C,inactive,inactive
O=Cc1ccccc1,inactive,inactive
ClCc1cccc(Cl)c1,inactive,inactive
C[C@]12C/C(=C/O)C(=O)C[C@@H]1CC[C@@H]1[C@@H]2CC[C@@]2(C)[C@H]1CC[C@]2(C)O,inactive,inactive
COC(=O)C(Cl)C(=O)OC,inactive,inactive
Nc1ncn[nH]1,inactive,inactive
CCOC(=O)CC(SP(=S)(OC)OC)C(=O)OCC (centres undefined),inactive,inactive
C=CC(=O)OCC(C)O (centres undefined),inactive,inactive
Clc1cccc(Cl)c1Cl,inactive,inactive
CC(C)CCCCCCCOC(=O)c1ccccc1C(=O)OCCCCCCCC(C)C,inactive,inactive

SMILES,Potency [1],Potency [2]
Nc1ccc(N=Nc2ccccc2)cc1,inactive,inactive
COC(=O)c1sccc1S(=O)(=O)NC(=O)Nc1nc(C)nc(OC)n1,inactive,inactive
ClC(Cl)C(Cl)(Cl)Cl,inactive,inactive
CC(C)Nc1nc(Cl)nc(NC(C)C)n1,inactive,inactive
O=C1C(Cl)=C(Cl)C(=O)C(Cl)=C1Cl,inactive,inactive
CN(C)CCc1c[nH]c2cccc(O)c12,inactive,inactive
O=C(N[C@H]1CN2CCC1CC2)c1cc2ccoc2cn1,inactive,inactive
COc1cc(CC(C)N)cc2c1OCO2 (centres undefined),inactive,inactive
Clc1cc(Cl)c(-c2cc(Cl)c(Cl)cc2Cl)cc1Cl,inactive,inactive
COP(=O)(NC(C)=O)SC (centres undefined),inactive,inactive
CC(C)(c1cc(Cl)c(O)c(Cl)c1)c1cc(Cl)c(O)c(Cl)c1,inactive,inactive
CC(C)=CC1C(C(=O)OCN2C(=O)C3=C(CCCC3)C2=O)C1(C)C (centres undefined),inactive,inactive
O=CC=O,inactive,inactive
[O]=[Cd],inactive,inactive
Oc1ccc(C(c2ccc(O)cc2)(C(F)(F)F)C(F)(F)F)cc1,inactive,inactive
CC(C)CC(C)N (centres undefined),inactive,inactive
O=C(NC(=O)c1c(F)cccc1F)Nc1cc(Cl)c(F)c(Cl)c1F,inactive,inactive
CCCN(CCC)C(=O)Cc1c(-c2ccc(Cl)cc2)nc2ccc(Cl)cn12,inactive,inactive
CC(C)CCCCCCCOP(=O)(Oc1ccccc1)Oc1ccccc1,inactive,inactive

# Reference: PubChem BioAssay (Tox21)
